Measurements reported in PubChem BioAssay AID1578 (Sanford-Burnham Center for Chemical Genomics, 2009).
About 3,000 (1%) of roughly 290,000 compounds were called active. Cut-off read from the data, not from the text of the source: active = inhibition mostly above about 36% (no sharp cut-off); inactive = mostly below about 34%. Many of the other results were omitted from the sample, so actives are more common in it than they were.

Experiment: inhibition of NOD1-driven NF-kB reporter – cell-based, luminescence, uHTS, primary screen (AID 1578);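 note: HEK-293T reporter cells stimulated with the NOD1 agonist gamma-tri-DAP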
Conditions: NOD1-driven NF-kB luciferase reporter cells, at 4 µM, active compounds read high

Compound	inhibition
COc1ccc2c(C)cc(SC3CCOC3=O)nc2c1 (stereo not given)	-1.1% (inactive)
O=C(C1CC1)N1N=C(c2ccncc2)CC1(O)C(F)(F)F (stereo not given)	-21.3% (inactive)
CC(=O)c1c(C)[nH]c(C(=O)OCC(=O)NCCc2ccc(F)cc2)c1C	-0.8% (inactive)
O=C(N/N=C/c1ccccn1)c1ccc(Br)cc1	103% (active)
COc1cc(NC(=S)NCCCN2CCOCC2)c(OC)cc1NC(=O)c1ccco1	-24.2% (inactive)
CC(=O)N1c2ccccc2C2(O)N=C(C)SC12 (stereo not given)	66.4% (active)
O=C(Cc1ccc(F)cc1)OCN1C(=O)c2ccccc2C1=O	49.7% (active)
CCOC(=O)CSc1nc(-c2ccccc2)nc2ccc(F)cc12	-21.7% (inactive)
Cc1nn(-c2ccccc2)c(C)c1NC(=O)COc1ccc(C#N)cc1	-20.8% (inactive)
Cc1ccc2oc(-c3ccc(NC(=O)c4cccnc4)cc3)nc2c1	-27.5% (inactive)
COC(=O)c1sc(NC(=S)NC(=O)c2cccc(Br)c2)nc1C	25.2% (inactive)
O=C(CN1CCCC1=O)NC1(C(F)(F)F)NC(=O)N(Cc2ccccc2)C1=O (stereo not given)	-22.8% (inactive)
COc1ccc(/C=N/NC(=O)C2C3CCCCC32)cc1OC (stereo not given)	-9.5% (inactive)
CCN(CC)C(=S)SC1=CCS(=O)(=O)C1	-17.5% (inactive)
O=S(=O)(c1ccc(S(=O)(=O)n2cnc3ccccc32)cc1)N1CCCCCC1	8.9% (inactive)
Cn1ccnc1SCC(=O)c1ccc([N+](=O)[O-])cc1	-21.2% (inactive)
O=C(NC1CCCN(Cc2ccc(Cl)cc2)C1)c1c(F)cccc1F (stereo not given)	-4.9% (inactive)
CCOC(=O)/C(=N/Nc1ccc(OC)cc1)N1CCCc2ccccc21	-9.8% (inactive)
COc1ccc(CN(C)C(=O)c2ccc(COc3ccccc3)cc2)c(OC)c1	-11.1% (inactive)
COc1ccc(-n2c(SCC(=O)Nc3cccc(C(=O)O)c3)nnc2-c2ccco2)cc1	-20.2% (inactive)

Compound	inhibition
CS(=O)(=O)N(CC(=O)N/N=C/c1ccc(OCC(=O)N2CCOCC2)cc1)c1ccccc1Cl	-22.8% (inactive)
O=C(O)c1ccc(-c2cccc([N+](=O)[O-])c2)o1	9.4% (inactive)
O=C(/C=C/c1ccccc1)Nc1cccc(C(=O)O)c1	96.6% (active)
COc1ccc(-n2c(SCC(=O)Nc3ncc(Cl)cc3Cl)nc3ccccc32)cc1	58.9% (active)
Cc1[nH]n(-c2ncc(-c3ccccc3)s2)c(=O)c1C(c1ccc(Br)cc1)C(C#N)C#N (stereo not given)	32.7% (inactive)
CCn1ccnc1[C@@H]1C[C@H]2CN(c3ccccc3OC)C(=O)[C@]23CCCN13	-22.3% (inactive)
O=C(c1ccccc1)N1CCN(Cc2ccc3c(c2)OCO3)CC1	-5.8% (inactive)
CCOC(=O)c1c(-c2ccccc2)csc1NC(=O)c1cc(S(=O)(=O)N2CCOCC2)ccc1C	-1.6% (inactive)
COC(=O)C1=C(C(=O)OC)[C@@H]2N(C)c3ccccc3[C@@]23C[C@@H](CO)N(C(=O)NCCBr)C3=N1	-2.6% (inactive)
COc1ccc(-c2cc(=O)oc3cc(OC(C)C(=O)O)ccc23)cc1 (stereo not given)	29.6% (inactive)
CC12C(=O)N(c3ccc(C(=O)N4CCOCC4)cc3)C(=O)C1C1c3ccccc3C2c2ccccc21 (stereo not given)	-20.5% (inactive)
O=C(CSc1nc2ccccc2s1)Nc1ccc2c(c1)OCO2	12.2% (inactive)
COc1ccc2[nH]c(=O)c(CNc3ccccc3C)cc2c1	-10.6% (inactive)
O=[N+]([O-])c1ccc(N2CCN(C(=S)NCc3ccc(Cl)cc3)CC2)cc1	89% (active)
O=P(c1ccccc1)(c1ccccc1)C1CCCO1 (stereo not given)	4.7% (inactive)
CNC(=O)Nc1cccc(C(F)(F)F)c1	-23% (inactive)
Cc1n(Cc2ccccc2)c2ccccc2[n+]1Cc1ccccc1	19.4% (inactive)
CCN1/C(=C/c2ccc3ccccc3[n+]2CCCS(=O)(=O)[O-])C=Cc2cc(C)ccc21	-1.5% (inactive)
CCOC(=O)c1[nH]c(C)c(C(=O)OCC)c1C	-5.4% (inactive)
Cc1cccc(N2CCN(Cc3nc(-c4ccc(F)cc4F)oc3C)CC2)n1	-6.3% (inactive)

Compound	inhibition
CN(C)c1ccc(/C=C/c2ccc3ccccc3[n+]2C)cc1	43.8% (inactive)
COc1ccc(OC)c(/C=N\NC(=O)c2c(C)nc3cc(C)ccn23)c1	-8.5% (inactive)
CCn1ncc([N+](=O)[O-])c1C(=O)n1nc(C)cc1C	-22.7% (inactive)
CCC1CCC(C(=O)NC(C(=O)NCCN2CCOCC2)C(C)C)CC1 (stereo not given)	-24.4% (inactive)
Cc1noc(NC(=O)c2ccc(Cl)c(Cl)c2)c1Cl	67.6% (active)
Oc1ccc(Nc2ncnc3ccccc23)cc1	4.4% (inactive)
O=C(OCC(=O)c1cccs1)c1ccccc1	2.3% (inactive)
Cc1ccc(C(=O)Nc2sc(C)c(C)c2C(=O)c2ccccc2)cc1	-9.8% (inactive)
COCCn1c(C)cc(C(=O)COC(=O)c2ccccc2Br)c1C	67.9% (active)
CC(=O)c1cnc2nc(SCc3ccccc3)nn2c1C	-36% (inactive)
CC(C)(C)c1cc(CN2CCC(O)CC2)cc(C(C)(C)C)c1O	36.7% (inactive)
NS(=O)(=O)c1ccc(CCNC(=O)c2cc(-c3cc(Cl)ccc3O)n[nH]2)cc1	-5.8% (inactive)
COc1ccc(OC)c(NC(=S)NC(=O)c2ccc(Br)o2)c1	-27.7% (inactive)
O=C(Nc1ccc(Cl)cc1)N(Cc1nc2ccccc2c(=O)[nH]1)Cc1cccs1	99.1% (active)
Cc1ccc(N2CC(C(=O)N3CCCc4ccccc43)CC2=O)cc1 (stereo not given)	-10.4% (inactive)
CCOC(=O)N1CCN(C(=O)CN(C2CCCCC2)S(=O)(=O)c2c(C)cc(C)cc2C)CC1	-2.2% (inactive)
CCOC(=O)C1CCCN(C(=O)CCCn2nnnc2CN2CCOCC2)C1 (stereo not given)	45% (active)
O=C(NCCN1C(=O)S/C(=C\c2ccc(F)cc2)C1=O)c1cccc(S(=O)(=O)N2CCOCC2)c1	21.8% (inactive)
O=C(NNC(=O)c1cc(Br)ccc1Cl)c1csc(N2CCOCC2)n1	-14.6% (inactive)
O=C(Nc1cccnc1)c1cccc(S(=O)(=O)N2CCOCC2)c1	-21% (inactive)
